Assay outcomes from PubChem.
Rows were chosen to be rich in hits. Some 18% of all compounds tested hit in one or more screens of this group.
RORgamma inh: qHTS for inhibitors of ROR gamma transcriptional activity; Nuclear receptor ROR-gamma (Mus musculus), P51450; Drosophila S2 Gal4-RORgamma UAS-luciferase reporter, 20 h; Potency, µM (highest dose often 53.6 µM), for inactives: at the top dose activity change, negative = inhibition, hits mostly inhibitors; 5.4% of 310,000 active; also: potency is read from the fitted curve at half-maximal effect; nearly all actives have a fitted effect of over 60% in size
Target sequence (P51450 whole entry, looked up, the tested form may be a part): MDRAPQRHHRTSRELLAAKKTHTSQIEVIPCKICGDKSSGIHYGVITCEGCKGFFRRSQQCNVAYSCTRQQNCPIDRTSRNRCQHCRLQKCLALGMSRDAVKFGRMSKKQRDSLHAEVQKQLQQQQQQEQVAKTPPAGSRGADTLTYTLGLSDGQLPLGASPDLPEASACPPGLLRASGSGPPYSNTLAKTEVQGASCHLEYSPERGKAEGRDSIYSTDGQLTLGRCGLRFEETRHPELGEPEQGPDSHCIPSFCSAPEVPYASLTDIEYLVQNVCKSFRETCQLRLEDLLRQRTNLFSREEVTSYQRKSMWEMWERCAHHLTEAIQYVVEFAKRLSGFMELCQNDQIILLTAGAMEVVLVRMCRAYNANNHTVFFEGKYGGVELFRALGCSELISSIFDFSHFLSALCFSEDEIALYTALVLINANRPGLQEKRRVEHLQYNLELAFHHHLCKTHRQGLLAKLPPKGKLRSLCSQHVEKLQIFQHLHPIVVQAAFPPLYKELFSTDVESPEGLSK
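Compounds are pin-transferred onto Drosophila Schneider cells expressing a copper-inducible Gal4–ROR gamma transactivation domain fusion. After 1 hr, copper sulfate is added to 700 uM final; luciferase is read 20 hr later.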
DT40 TDP1 CPT: qHTS for Inhibitors of human tyrosyl-DNA phosphodiesterase 1 (TDP1): qHTS in cells in presence of CPT. chicken DT40 Tdp1-/-;hTDP1 cells + 20 nM CPT, ATP luminescence, 48 h. Potency, µM (highest dose often 46.2 µM), for inactives: at the top dose activity change, negative = growth inhibition, most hits filed as inhibitors. 12% of 420,000 active; also: potency is read from the fitted curve at half-maximal effect; nearly all actives have a fitted effect of over 55% in size
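Cell growth measured by CellTiter-Glo luminescence after a minimum 48 h, 37 C compound exposure with 20 nM CPT in Tdp1-knockout DT40 cells stably expressing hTDP1, seeded 400/well; qHTS titration format.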
LDHA inh: qHTS assay for inhibitors of human lactate dehydrogenase. 0.15% of 480,000 active. purified LDHA, NADH/diaphorase-resazurin fluorescence; stronger effect = lower value. activity change, % (values are at about 110 or 230 µM). AID 1347041, 2019. L-lactate dehydrogenase A chain (Homo sapiens), P00338; in the data active = activity change below about -30%; inconclusive = mostly about -25% to -30%;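 also: plate controls were DMSO wells for no effect and wells without enzyme for full effect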
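Enzyme activity of human lactate dehydrogenase 5 (2 nM; 0.06 mM NADH, 0.2 mM pyruvate, 5 min, RT) is measured via a resazurin/diaphorase fluorescence readout of residual NADH.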
TDP1 cell noCPT: qHTS for Inhibitors of human tyrosyl-DNA phosphodiesterase 1 (TDP1): qHTS in cells in absence of CPT; DT40 Tdp1-/- hTDP1 cells, no CPT, ATP luminescence, 48 h; Potency, µM (titrated, usually from 46.2 µM), for the others: at the highest dose activity change, negative = growth inhibition, hits mostly inhibitors; 15% of 420,000 active; AID 686978, 2013; also: potency is read from the fitted curve at half-maximal effect; nearly all actives have a fitted effect of over 55% in size
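No-CPT arm: Tdp1-/-;hTDP1 DT40 cells (400/well) plus compounds, incubated ≥48 hr at 37 °C. Readout CellTiter-Glo luminescence.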
IL-1B inflam inh: qHTS for Inhibitors of Inflammasome Signaling: IL-1-beta AlphaLISA Primary Screen. AID 743279, 2014. 4.7% of 360,000 active. THP-1 LPS/ATP IL-1B secretion, AlphaLISA, 16 h; stronger effect = lower value. activity change, % at 57.5 µM; in the data active = activity change below about -50%; inconclusive = mostly about -30% to -49%
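THP-1 cells pretreated 1 hr with compounds (up to 57.5 uM final), then stimulated with LPS (250 ng/mL final) plus ATP (1.25 mM final); secreted IL-1B measured by AlphaLISA after 16 hr, decreased signal indicating inhibition.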
VP16 counter: VP16 counterscreen qHTS for inhibitors of ROR gamma transcriptional activity; Drosophila S2 Gal4-VP16 UAS-luciferase, luminescence, 20 h; Potency, µM (titrated, usually from 53.6 µM), without a hit: at the top dose activity, negative = inhibition, usual class: inhibitors; AID 2546, 2010; 3.5% of 310,000 active;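 also: Gal4-VP16 expression switched on by copper sulfate through the metallothionein promoter; potency is read from the fitted curve at half-maximal effect; nearly all actives have a fitted effect of over 50% in size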
Active calls of the source: *; i = inactive; u = inconclusive; x = no result given; ! = not confirmed by another sample; [ ] = another dose, or the depositor's remark. Unless noted, calls follow the shape of the dose curve; as a rule, active = well fitted curve in the direction sought with a large enough effect; inconclusive = small, poorly fitted or top-dose-only effect, or another doubt; inactive = no such curve, though single readings can be large; an effect the other way counts as inactive or inconclusive. Unless noted, % is scaled to controls: 0 for no effect and ±100 for the full control effect.

SMILES	RORgamma inh	DT40 TDP1 CPT	LDHA inh	TDP1 cell noCPT	IL-1B inflam inh	VP16 counter
CCC1(c2ccccc2)NC(=O)N(CC(=O)Nc2cc(S(=O)(=O)N3CCCCCC3)ccc2OC)C1=O (stereo unspecified)	x	16.4µM*	-1.7	20.6µM*	-3.4	x
COc1ccc(CCNC(=O)CCn2c(=O)c3ccccc3n(Cc3ccccc3F)c2=O)cc1OC	x	14.6µM*	-3.9	11.6µM*	x	x
Fc1cccc(C2NN=C(c3ccccc3)S2)c1 (stereo unspecified)	u	-12.0%	3.9	-27.9%	10.6	u
O=C(Nc1ccc(O)c2c(=O)cc(-c3cccc(Cl)c3)oc12)c1ccccc1Cl	-9.2%	u	-7.1	20.6µM*	-8.2	0.5%
Cc1cccc(-n2ncc3c(N4CCCC4)ncnc32)c1	u	-31.3%	1.6	-27.3%	-7.4	u
Cc1nnc(NC(=O)c2sc3nc(-c4cccs4)cc(C(F)(F)F)c3c2N)s1	3.98µM*	u	-5.9	u	-21.9	u
O=C(Nc1ccc(F)cc1)c1nc2c(nnn2Cc2cccc3ccccc23)c(=O)[nH]1	19.5%	u	-7.5	14.6µM*	-98.4*	0.1%
COc1ccc(CNC(=O)C2(CC3CC(c4ccccc4)=NO3)CCN(C(=O)CCCCCBr)CC2)cc1 (stereo unspecified)	x	9.2µM*	-1.8	u	-8.9	x
Cc1nnc(NC(=O)C2CC(=O)N(c3ccc4c(c3)OCCO4)C2)s1 (stereo unspecified)	x	-0.3%	-17.5	21.2%	-6.0	x
O=C(N/N=C/c1ccccc1O)c1ccncc1	3.16µM*	4.61µM*!	-13.2	3.66µM*	110.1	2.82µM*
COc1ccc(CCNC(=O)c2csc(NC(C)C)n2)cc1	x	x	-9.6	x	x	x
COC(=O)C1=C(C)NC(C)=C(C(=O)OC)C1c1cc2ccc(C)cc2[nH]c1=O	-35.0%	-25.0%	-0.3	u	18.5	-10.1%
CC(=O)N1CCN(c2ccc(N)cc2)CC1	x	x	1.7	x	x	x
COc1ccc(C)cc1NC(=O)CCC(=O)Nc1ccc2nc(N3CCN(C)CC3)cc(C)c2c1	4.6%	u	5.5	u	-2.1	-13.5%
CC(C)CCn1nnnc1CN1CCN(C(c2ccccc2)c2ccccc2)CC1	1.8%	u	-3.8	18.4µM*	2.8	-8.2%
COc1ccc(C[C@H](N)C(=O)N[C@H]2[C@@H](O)[C@H](n3cnc4c(N(C)C)ncnc43)O[C@@H]2CO)cc1	x	-25.2%	-10.8	8.2µM*!	-90.0*	x
Cc1cc(C)c(NC(=O)CSc2nc3ccc(N4C(=O)c5ccccc5C4=O)cc3s2)c(C)c1	0.7%	0.3%	-3.2	-15.1%	13.6	-3.6%
[O-]/[N+](=C\c1ccccc1)[C@@H]1CCCC[C@@H]1/[N+]([O-])=C/c1ccccc1	u	0.2%	-1.8	-8.0%	20.0	-0.6%
CCC(NC(C)C)C(O)c1ccc(O)c(O)c1 (stereo unspecified)	1.7%	u	6.6	u	-17.6	-12.6%
O=C(NCc1cccnc1)c1cc(C2CCCN(S(=O)(=O)c3cccc4cccnc34)C2)on1 (stereo unspecified)	x	23.1µM*	-14.9	20.6µM*	8.1	x
CCOC(=O)Nc1cc(C)ccc1OC	43.7%	4.9%	2.4	6.2%	0.0	-9.2%
CC(=O)N1N=C(c2ccco2)CC1c1ccc2nccnc2c1 (stereo unspecified)	x	x	-10.8	x	x	x
Cc1csc(N(C(=O)c2cccc(S(=O)(=O)N(C)C)c2)c2ccccc2)n1	0.0%	14.6µM*	-6.5	u	-14.4	-10.9%
Cc1cc(I)ccc1NC(=S)NCCc1ccccc1	x	x	-1.0	x	x	x
O=C(CSc1ccc(Cl)cc1)c1ccco1	23.4%	16.4µM*	6.5	23.1µM*	-28.3	u
SMILES	RORgamma inh	DT40 TDP1 CPT	LDHA inh	TDP1 cell noCPT	IL-1B inflam inh	VP16 counter
CCCc1nnc(NC(=O)CCC(=O)NCc2ccccc2)s1	-17.8%	-4.9%	-12.8	5.6%	10.7	-3.4%
Nc1cccc[n+]1C(c1ccnc2ccccc12)[n+]1ccccc1N	x	1.12µM*	1.0	1µM*	x	x
C=C1Cc2c(Cl)cc3[nH]c4c5c3c2[C@@]2(O)[C@@H]1C[C@@H]2C(C)(C)O[C@H]5[C@@H]1CC[C@@]2(O)[C@@]35O[C@@H]3[C@@H](O)[C@@H](C(=O)O)O[C@H]5CC[C@]2(C)[C@@]41C	x	5.8µM*	x	4.11µM*	x	x
CN(C)c1ncnc2c1nnn2C1OC(CO)C(O)C1O (stereo unspecified)	x	0.581µM*	1.3	0.326µM*	95.8	x
COc1ccc(Cn2c(=O)c3sccc3n(CC(=O)NCc3ccccc3)c2=O)cc1	x	x	1.2	x	x	x
CC(C)(C)[C@H]1CCC(=O)N(CCSc2ccc(Br)cc2)CC1	x	u	x	22.4µM*	x	x
Cc1ccc(C(=O)N/C(=C\c2ccc(-c3cccc([N+](=O)[O-])c3)o2)C(=O)NC(C)(C)C)cc1	25.9%	14.6µM*	-7.0	16.4µM*	-6.8	u
Brc1cccc(/C=N/Nc2nc(N3CCCCC3)nc(N3CCCCC3)n2)c1	-4.7%	x	x	x	x	-0.4%
Cc1cc(C)cc(N(CC(=O)NC2CCC(C)CC2)S(=O)(=O)c2c(C)noc2C)c1 (stereo unspecified)	-21.9%	20.6µM*	1.1	u	-7.1	2.1%
O=S(=O)(c1ccc(Cl)c(NC(=S)Nc2cccc(O)c2)c1)N1CCOCC1	-0.7%	8.1%	-2.6	-23.4%	-12.4	-1.6%
COc1cccc(-c2nc(N3CCCC3)c3ccccc3n2)c1O	-1.1%	18.4µM*	u	11.6µM*	15.9	-13.6%
CC1(C(=O)Nc2cccc(C#N)c2)CCN1C(=O)Cc1ccc(-c2ccccc2)cc1 (stereo unspecified)	x	4.11µM*	-8.0	2.59µM*	0.0	x
O=C(COc1ccc(OCc2ccccc2)cc1)OCC(=O)c1cc2ccccc2o1	x	x	3.8	x	x	x
Cc1ccc(C(=O)NC(=S)N(C)Cc2ccccc2)cc1	x	u	-2.5	u	-29.8	x
N#Cc1cccc(C(=O)C(=O)N2CCN(C(=O)OCc3ccccc3)CC2)c1	x	u	-0.3	23.1µM*	-6.8	x
O=C(Nc1ccc(F)cc1)Nc1cc(S(=O)(=O)N2CCOCC2)ccc1N1CCCC1	31.7%	10.0%	-1.1	-3.9%	5.4	-3.5%
CC(C)(C)OC(=O)NCc1ccc(CNC(=O)c2nc[nH]c2C(=O)N2CCN(c3ccccc3)CC2)cc1	x	u	-18.3	25.9µM*	17.8	x
CN(C)CCCNc1nc(-c2ccc(Cl)cc2)c(CC(=O)O)s1	x	x	12.4	x	x	x
N#CC1C(=O)c2ccccc2C1c1ccccc1 (stereo unspecified)	x	u	27.3	u	-103.7*	x
